# This is a sample that favours compounds with a hit; in the whole collection about 8.9% have one here.
# SW480 rerep – A quantitative high throughput screen for small molecules that induce DNA re-replication in SW480 colon adenocarcinoma cells; 1.8% of 340,000 active; AID 624297, 2012; SW480 DNA re-replication, Hoechst DNA content imaging, 48 h; Potency, µM (top dose mostly 46.1 µM), for inactives: at the top dose re-replication activation, actives largely listed as activators; note: potency is the fitted concentration of half-maximal effect; % of control where 0% means no effect; nearly all actives have a fitted effect of over 55% in size
#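 Image-based read-out: total Hoechst fluorescence of nuclei (405 nm excitation, 500-530 nm emission), with hits raising the fraction of high-intensity nuclei. SW480 colon cells incubated 48 hr with compounds at 37 C.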
# MCF10A rerep – A quantitative high throughput screen for small molecules that induce DNA re-replication in MCF 10a normal breast cells | MCF 10A DNA re-replication, Hoechst nuclear intensity, 48 h | Potency, µM (series often up to 46.1 µM), for inactives: at the top dose activity, positive = re-replication, hits mostly activators | 2.9% of 350,000 active; note: potency is the fitted concentration of half-maximal effect; % of control where 0% means no effect; nearly all actives have a fitted effect of over 50% in size
# KB-3-1 tox – qHTS assay for MDR1-selective chemotherapeutics: Primary screen using the parental adenocarcinoma cell KB-3-1 | KB-3-1 viability, CellTiter-Glo ATP luminescence, 72 h | Potency, µM (top dose mostly 46.1 µM), hits mostly cytotoxic | 1.4% of 400,000 active; note: potency is the fitted concentration of half-maximal effect; % is set by controls: 0 for no effect and ±100 for the full control effect; nearly all actives have a fitted effect of over 60% in size
#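 Multi-concentration cytotoxicity screen in KB-3-1 cells grown in DMEM lacking phenol red with 10% FBS. After 72 h at 37 °C with compound, ATP-dependent luminescence was recorded.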
# DRD3 antagonist – qHTS of D3 Dopamine Receptor Antagonist: qHTS; D3R cells, DiscoveRx beta-arrestin luminescence, antagonist mode; active compounds read low; max response, negative = inhibition, %; 2.5% of 360,000 active; in the data active = max response below about -50%; inconclusive = no clear call, values can overlap the other calls; note: % is set by controls: 0 for no effect and ±100 for the full control effect
# Target sequence (P35462 whole entry, looked up): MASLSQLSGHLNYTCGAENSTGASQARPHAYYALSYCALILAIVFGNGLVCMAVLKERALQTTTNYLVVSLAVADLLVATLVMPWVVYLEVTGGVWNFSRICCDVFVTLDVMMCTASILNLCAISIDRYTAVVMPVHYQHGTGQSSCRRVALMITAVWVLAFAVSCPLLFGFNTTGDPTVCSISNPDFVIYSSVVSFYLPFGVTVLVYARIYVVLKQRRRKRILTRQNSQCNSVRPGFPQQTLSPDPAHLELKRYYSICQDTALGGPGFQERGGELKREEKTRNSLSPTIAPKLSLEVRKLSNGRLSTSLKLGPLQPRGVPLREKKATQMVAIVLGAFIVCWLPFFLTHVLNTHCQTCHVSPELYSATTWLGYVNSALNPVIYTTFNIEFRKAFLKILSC
#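 Cells expressing the human receptor were seeded at 1500 cells/well, incubated overnight at 37 degrees C in 5% CO2, then exposed to library compounds with dopamine controls for 90 minutes at 37 degrees C before luminescent detection.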
# KB-V1 MDR tox – qHTS assay for MDR1-selective chemotherapeutics: Primary screen using the drug-selected MDR subline cells KB-V1; KB-V1 MDR cells viability, CellTiter-Glo, 72 h; Potency, µM (top dose mostly 46.1 µM), hits mostly cytotoxic; 3.4% of 400,000 active; note: potency is the fitted concentration of half-maximal effect; % is set by controls: 0 for no effect and ±100 for the full control effect; nearly all actives have a fitted effect of over 60% in size
#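 Cytotoxicity toward P-gp-expressing KB-V1 cells was determined as loss of CellTiter-Glo luminescence after 72 h at 37 degrees C. Compounds were tested in quantitative HTS format across a concentration range, with curves fitted to normalized data.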
# D3 ag – qHTS of D3 Dopamine Receptor Agonist: qHTS. D3R DiscoveRx beta-arrestin cells, luminescence, 90 min. max activation, %. 0.58% of 410,000 active. AID 652048, 2013; in the data active = max activation above about 30%; note: 0% is about no effect
#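 Agonist mode: compounds and dopamine controls were applied to plated cells for 90 min at 37 degrees C after an overnight attachment at 1500 cells/well. Luminescent read-out followed 30 - 60 minutes at room temperature with DiscoveRx detection reagent.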
# Numbers without * were called inactive; i = inactive; u = inconclusive; x = not tested or not shown; [ ] = remark or other dose. Unless noted, calls come from the whole dose curve; as a rule, active = well fitted curve in the direction sought with a large enough effect; inconclusive = small, poorly fitted or top-dose-only effect, or another doubt; inactive = no such curve, though single readings can be large; an effect the other way counts as inactive or inconclusive.
SMILES,SW480 rerep,MCF10A rerep,KB-3-1 tox,DRD3 antagonist,KB-V1 MDR tox,D3 ag
O=C(N/N=C/c1cccnc1)c1cc(-c2ccccc2OCc2ccccc2)n[nH]1,u,15µM*,u,1,u,-7
CN(C)c1ccc(C(CNS(=O)(=O)c2ccc(Br)cc2)N2CCCC2)cc1 (configuration not stated),x,x,i,x,i,-14
O=C1NCCc2c1[nH]c1ccccc21,-3%,5%,u,10,6.5µM*,1
CCc1ccc(NC(=S)NC2CCN(Cc3ccccc3)CC2)cc1,x,9%,u,-29,u,-7
CCOc1cc(C(=O)NCc2ccc3c(c2)CCN3C(=O)CC)cc(OCC)c1OCC,x,x,i,x,i,-17
CN(C)c1ccc(C(=C2C=CC(=[N+](C)C)C=C2)c2c(O)c(S(=O)(=O)[O-])cc3cc(S(=O)(=O)O)ccc23)cc1,-1%,-2%,u,x,i,-5
N#Cc1c2ccc(O)cc2n2ccccc12,u,u,i,66,i,43*
CCOC1(C)OCC(=O)[C@]2(CCC3C4CCC5=CC(=O)C=CC5(C)C4C(=O)CC32C)O1 (some centres not stated),-2%,-1%,i,20,i,6
COc1ccc(NC(=O)CSc2nncs2)cc1S(=O)(=O)N1CCCCC1,-2%,4%,i,9,i,-6
Cc1[nH]nc(C(=O)NN=Cc2ccccc2Cl)c1N=NN(C)C,15µM*,16µM*,i,-81*,i,-11
COc1cc2c(cc1OC)CN(S(=O)(=O)c1cccs1)CC2,108%,-98%,i,-23,18µM*,1
Cc1c(/C=N/O)sc2ccccc12,-4%,-1%,u,-20,21µM*,1
CC1(c2ccc([N+](=O)[O-])cc2)NC(=O)N(CC(=O)Nc2ccc(N3CCCCC3)cc2)C1=O (configuration not stated),2%,7%,i,-51*,i,-11
Cc1ccc(-n2c(=O)c3sccc3n(CC(=O)NCc3ccco3)c2=O)cc1,-3%,3%,i,-10,i,3
CC1CCCCN1C(=O)CCC(=O)Nc1nnc(C(F)(F)F)s1 (configuration not stated),u,23µM*,i,6,i,-2
CCOC(=O)c1c(N)c2cc([N+](=O)[O-])ccc2n1C,8%,-1%,i,-26,u,-2
O=C(c1ccc(S(=O)(=O)N2CCOCC2)cc1)N1CCN(c2cccc(Cl)c2)CC1,-10%,-1%,i,-69*,15µM*,10
COc1ccc(-c2nc(C)c(CCNC(=O)C(=O)Nc3ccccc3OC)s2)cc1,x,x,i,x,i,19
O=C(Nc1ccc(-c2csc(Nc3ccccc3)n2)cc1)c1cc([N+](=O)[O-])cc(C(F)(F)F)c1,14%,29%,15µM*,0,u,2
C(=C\c1ccco1)/c1ccc2ccccc2n1,-24%,18µM*,i,-3,i,9
CCOCCCNC(=O)C1CCN(c2nn3cc(-c4ccc(F)cc4)nc3s2)CC1,x,x,u,x,u,10
Cc1ccc(-n2nc(C(C)(C)C)cc2NC(=O)Nc2ccc(OCCN3CCOCC3)c3ccccc23)cc1,x,x,x,x,x,-15
O=S(=O)(c1ccc(-c2cc(C(F)(F)F)on2)s1)N1CCN(c2ccc(F)cc2)CC1,x,x,x,x,x,-17
COc1ccc(S(=O)(=O)Nc2cc(C(=O)NC(C)C)ccc2N2CCOCC2)cc1,-3%,16%,u,6,u,-2
